“And” between values parts separate entries of the source, which are not always exact repeats. Equal entries are not always repeated. Among all 5,500 compounds or so, about 2,000 (36%) were called active. Not shown: some 18% with an inconclusive outcome. Rule as the data show it: active = normalized growth mostly below about 0.91 (no sharp cut-off); inconclusive = no clear call, values can overlap the other calls; inactive = mostly above about 0.92. The list shows a part of the results.
Experiment: chemical genetic growth profiling, strain panel (AID 1159580);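 also: tested at 20 µM; growth read once vehicle control cultures reached saturation at 30 °C; 1 = growth at the plate median or of vehicle wells; lower values mean less growth of the strain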
Settings: S. cerevisiae deletion strains, growth OD
[1] = locus YAL013W, strain DEP1, stronger effect = lower value
[2] = locus YDR150W, strain NUM1, stronger effect = lower value
[3] = locus YJR075W, strain HOC1, stronger effect = lower value
[4] = locus YNL153C, strain GIM3, stronger effect = lower value

Measured: normalized growth

CN1CC(CNC(=O)OCc2ccccc2)CC2c3cccc4c3c(cn4C)CC21 (stereo unspecified)
inactive: [1] 1.01 | locus YBR021W, strain FUR4, stronger effect = lower value 1.02 | locus YBR229C, strain ROT2, stronger effect = lower value 1 | locus YCL029C, strain bik1, stronger effect = lower value 0.977 | locus YDL035C, strain GPR1, stronger effect = lower value 1.04 | locus YDL074C, strain BRE1, stronger effect = lower value 0.999 | locus YDL101C, strain DUN1, stronger effect = lower value 0.978 | locus YDL185W, strain tfp1, stronger effect = lower value 0.97 | locus YDL192W, strain arf1, stronger effect = lower value 0.993 | locus YDR101C, strain arx1, stronger effect = lower value 0.995 | [2] 0.994 | locus YDR162C, strain NBP2, stronger effect = lower value 1.02 | locus YDR318W, strain mcm21, stronger effect = lower value 0.985 | locus YDR388W, stronger effect = lower value 0.987 | locus YDR502C, strain sam2, stronger effect = lower value 0.941 | locus YEL061C, strain CIN8, stronger effect = lower value 0.992 | locus YER110C, stronger effect = lower value 0.972 | locus YER155C, strain BEM2, stronger effect = lower value 0.991 | locus YER167W, strain BCK2, stronger effect = lower value 1 | locus YGL078C, strain dbp3, stronger effect = lower value 0.995 | locus YGL086W, strain mad1, stronger effect = lower value 0.982 | locus YGL248W, strain PDE1, stronger effect = lower value 0.989 | locus YGR078C, strain PAC10, stronger effect = lower value 0.995 | locus YGR135W, strain pre9, stronger effect = lower value 0.984 | locus YGR252W, strain gcn5, stronger effect = lower value 1.04 | locus YHR030C, strain SLT2, stronger effect = lower value 0.998 and 0.982 | locus YHR079C, strain IRE1 (second series), stronger effect = lower value 0.965 | locus YHR079C, strain IRE1, stronger effect = lower value 0.972 | locus YHR094C, strain hxt1, stronger effect = lower value 0.988 | locus YHR129C, strain ARP1, stronger effect = lower value 0.999 | locus YHR200W, strain rpn10, stronger effect = lower value 0.985 | locus YIL066C, strain RNR3, stronger effect = lower value 1.01 | locus YIL073C, strain SPO22, stronger effect = lower value 0.911 | locus YIL125W, strain kgd1, stronger effect = lower value 1 | locus YIR030C, strain dcg1, stronger effect = lower value 0.986 | locus YJL095W, strain BCK1, stronger effect = lower value 0.957 and 0.968 | locus YJL134W, strain LCB3, stronger effect = lower value 0.995 | locus YJL168C, strain set2, stronger effect = lower value 1 | locus YJL187C, strain SWE1 (second series), stronger effect = lower value 0.973 | locus YJR043C, strain POL32, stronger effect = lower value 1.07 | locus YJR066W, strain TOR1, stronger effect = lower value 0.877 | [3] 0.981 | locus YKL009W, strain mrt4, stronger effect = lower value 0.979 | locus YKL068W, stronger effect = lower value 0.983 | locus YKL085W, strain MDH1 (second series), stronger effect = lower value 0.975 | locus YKL085W, strain MDH1, stronger effect = lower value 0.975 | locus YKR001C, strain vps1, stronger effect = lower value 0.996 | locus YLR039C, strain RIC1, stronger effect = lower value 0.988 | locus YLR058C, strain SHM2, stronger effect = lower value 0.988 | locus YLR102C, strain apc9, stronger effect = lower value 0.986 | locus YLR113W, strain HOG1, stronger effect = lower value 1.03 | locus YLR262C, strain YPT6, stronger effect = lower value 0.998 | locus YLR268W, strain sec22, stronger effect = lower value 0.986 | locus YLR330W, strain CHS5, stronger effect = lower value 0.993 | locus YLR342W, strain FKS1 (second series), stronger effect = lower value 1.07 | locus YLR371W, strain rom2, stronger effect = lower value 0.992 | locus YLR418C, strain cdc73, stronger effect = lower value 1.01 | locus YML016C, strain PPZ1, stronger effect = lower value 0.999 | locus YML032C, strain rad52, stronger effect = lower value 0.998 | locus YML124C, strain tub3, stronger effect = lower value 1 | locus YMR078C, strain ctf18, stronger effect = lower value 0.983 | locus YMR223W, strain ubp8, stronger effect = lower value 0.979 | locus YMR263W, strain SAP30, stronger effect = lower value 0.979 | locus YMR307W, strain GAS1, stronger effect = lower value 1.16 | locus YNL067W, strain RPL9B, stronger effect = lower value 0.96 | [4] 0.981 | locus YNL183C, strain NPR1, stronger effect = lower value 0.879 | locus YNL233W, strain BNI4, stronger effect = lower value 0.986 | locus YNL250W, strain rad50, stronger effect = lower value 0.971 | locus YNL271C, strain bni1, stronger effect = lower value 0.992 | locus YNL298W, strain CLA4, stronger effect = lower value 0.99 | locus YNL307C, strain MCK1, stronger effect = lower value 0.985 | locus YNR052C, strain pop2, stronger effect = lower value 0.975 | locus YOL012C, strain htz1 0.968 | locus YOL147C, strain pex11, stronger effect = lower value 0.989 | locus YOR061W, strain CKA2, stronger effect = lower value 0.994 | locus YOR069W, strain VPS5, stronger effect = lower value 0.997 | locus YOR136W, strain idh2, stronger effect = lower value 0.98 | locus YOR144C, strain elg1, stronger effect = lower value 1.01 | locus YOR184W, strain ser1, stronger effect = lower value 1 | locus YOR231W, strain MKK1, stronger effect = lower value 0.991 | locus YOR316C, strain cot1, stronger effect = lower value 0.979 | locus YPL256C, strain CLN2, stronger effect = lower value 0.986 | locus YPR119W, strain clb2, stronger effect = lower value 0.981 | locus YPR141C, strain kar3, stronger effect = lower value 0.988 | locus YPR163C, strain tif3, stronger effect = lower value 1 | locus YPR167C, strain met16, stronger effect = lower value 0.991 | strain wtn01, stronger effect = lower value 1.01

CN1C[C@H](CNC(=O)OCc2ccccc2)C[C@@H]2c3cccc4c3c(cn4C)C[C@H]21
inactive: [1] 0.987 | locus YAL040C, strain CLN3, stronger effect = lower value 0.985 | locus YCL061C, strain MRC1 (second series), stronger effect = lower value 0.998 | [2] 0.994 | locus YDR363W, strain ESC2, stronger effect = lower value 1.01 | locus YER002W, strain NOP16, stronger effect = lower value 1.04 | [3] 0.969 | [4] 0.904 | locus YNL175C, strain NOP13, stronger effect = lower value 1.01 | locus YNL197C, strain WHI3, stronger effect = lower value 0.994 | locus YNL224C, strain SQS1, stronger effect = lower value 1.04 | locus YOR083W, strain WHI5 (second series), stronger effect = lower value 0.969 | locus YPL055C, strain LGE1, stronger effect = lower value 1.02
